In all, about 33,000 sequences were measured (“E-score (-0.5 to 0.5)”: median about -0.016, highest 2% from about 0.32 on). The sample holds the highest values, similar sequences and a random draw of the others, so the mix is not that of the screen.
These sequences were tested against T1, Stp1 (UniProt B3LFK1) (assay: PBM E-score (8-mer binding enrichment) (E-score (-0.5 to 0.5)); higher = stronger / more preferred TF binding). Conditions: protein concentration: 200 nM; construct: GST-full length.
T1 sequence: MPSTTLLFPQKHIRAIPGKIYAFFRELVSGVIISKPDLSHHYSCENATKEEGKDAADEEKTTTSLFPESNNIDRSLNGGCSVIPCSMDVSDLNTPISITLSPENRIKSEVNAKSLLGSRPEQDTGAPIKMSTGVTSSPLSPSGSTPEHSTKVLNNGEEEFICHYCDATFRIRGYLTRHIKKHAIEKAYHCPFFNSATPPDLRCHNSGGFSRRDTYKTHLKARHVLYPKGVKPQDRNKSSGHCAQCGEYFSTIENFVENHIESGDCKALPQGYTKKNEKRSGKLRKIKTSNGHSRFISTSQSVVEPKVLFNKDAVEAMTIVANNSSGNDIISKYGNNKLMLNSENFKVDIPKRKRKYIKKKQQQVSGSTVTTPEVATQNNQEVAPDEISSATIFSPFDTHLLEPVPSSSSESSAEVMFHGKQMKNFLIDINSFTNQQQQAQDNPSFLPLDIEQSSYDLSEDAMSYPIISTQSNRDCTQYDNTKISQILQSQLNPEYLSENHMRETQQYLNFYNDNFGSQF
Procedure: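 Universal 'all 10-mer' protein binding microarrays (Agilent AMADID 015681) probed with GST-tagged S. cerevisiae TFs (full-length or DBD) made by in vitro transcription/translation (PURExpress), about 100-200 nM. Bound TF was detected with fluorescent anti-GST. Each ungapped 8-mer (which stands for itself and its reverse complement) is scored by the PBM enrichment score (E-score), a modified Wilcoxon-Mann-Whitney statistic from -0.5 to +0.5, computed with the Universal PBM Analysis Suite. Scale: above 0.35 generally sequence-specific binding.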

| Sequence | PBM E-score |
| --- | --- |
| CCGATGCC | 0.264 |
| AGGTGAGA | -0.0297 |
| CTAACAGC | 0.0206 |
| GACGGCCA | -0.0395 |
| AGAGGTCG | -0.096 |
| CGGCCAGC | -0.206 |
| CAAATGCC | 0.227 |
| GGCAAAAC | 0.254 |
| GGAACTTA | -0.0446 |
| CAAGGCTA | 0.275 |
| GCGCCTAC | 0.35 |
| CCAACCTA | -0.175 |
| CTAGGTCC | -0.102 |
| CTCTGGGC | -0.215 |
| AGCGGCTG | 0.0689 |
| AGCGGCCA | -0.114 |
| GTCGACAA | -0.192 |
| CGGCACAC | 0.381 |
| GGTGCCGA | 0.288 |
| AATTGCCC | 0.0223 |
| CCCACGGG | -0.166 |
| GACAACAA | 0.0779 |
| ACAGGGCA | 0.244 |
| AAAGGCTG | -0.102 |
| AAGCGGAG | -0.0617 |

| Sequence | PBM E-score |
| --- | --- |
| CGCCGTAG | 0.465 |
| GAAGCGGA | -0.0314 |
| ACCGCTTA | -0.238 |
| CATAAGGC | 0.344 |
| AAAACAAA | 0.128 |
| ATCATAAC | 0.161 |
| CATAATGC | 0.0509 |
| CTGCCGTA | 0.343 |
| GTGCCAAA | 0.119 |
| AAACGGTA | 0.166 |
| GTTCTCAA | 0.2 |
| AGGCAATC | 0.114 |
| GGGAGCTA | -0.235 |
| CACCGTTA | 0.0959 |
| ATACCGCC | 0.1 |
| CGGCAACG | 0.368 |
| ATTGCCGA | 0.177 |
| GACGGCTA | 0.235 |
| CCGTGCCG | 0.47 |
| CAATACGG | 0.32 |
| CCAGTGAA | -0.0703 |
| CGCCGTCA | 0.216 |
| AGCGGCTA | 0.165 |
| ATCGGCGG | 0.262 |
| CAGACGCC | 0.114 |

| Sequence | PBM E-score |
| --- | --- |
| CCAAGAGC | 0.0254 |
| CAAATTGC | 0.115 |
| GAGGCGTA | 0.278 |
| AACGCGGA | 0.0987 |
| ACGAGGCG | 0.457 |
| ATGCTGAC | -0.0531 |
| ATGGCGGC | 0.158 |
| CAAGTAAC | 0.0497 |
| AGCCTTAC | -0.022 |
| AACCTCTA | -0.104 |
| AGGGAAAA | 0.0119 |
| TCGGCACA | 0.135 |
| TTCGGCAA | 0.088 |
| CGGCGGAA | 0.328 |
| GCCTTGTA | 0.354 |
| AGACACGG | 0.363 |
| AATGTGCG | 0.18 |
| GCCTCACC | 0.327 |
| GACGGCCC | 0.069 |
| ACGGCCGA | 0.191 |
| CGATTCCG | -0.0394 |
| GAAAGACC | -0.321 |
| ATGGCTTG | -0.0553 |
| ACCGGCTC | -0.0667 |
| AGGCATAC | 0.0863 |

| Sequence | PBM E-score |
| --- | --- |
| GCCTCTCC | 0.0401 |
| CAGAGGTA | 0.062 |
| CGGCGGTA | 0.335 |
| GGCGCTGA | 0.327 |
| AAGAGGCG | 0.298 |
| AAGGCGGG | -0.112 |
| CCGCGGCC | 0.325 |
| AGCCAAAG | -0.00729 |
| AACGCACG | 0.36 |
| AGGGGGGG | -0.287 |
| CCACGGGG | -0.124 |
| AATGGCAT | 0.356 |
| ACTTTGTC | 0.0794 |
| AGACGGCT | 0.343 |
| AACGATTG | 0.0458 |
| ATCTCCTA | -0.214 |
| ACTACTGA | -0.0374 |
| CTAGCCGA | -0.0941 |
| GCCGCTCA | 0.381 |
| GTCTCTAA | -0.0881 |
| CCCGCTGA | -0.297 |
| CAAAACGG | 0.308 |
| AGACACGA | -0.124 |
| CAGCACGG | 0.333 |
| ATCACGGG | 0.00016 |

| Sequence | PBM E-score |
| --- | --- |
| ACGCGCCG | 0.412 |
| ACCAGGCT | -0.326 |
| CTGAGCGC | 0.0168 |
| GACGGAAC | -0.0397 |
| CGAAAGGA | -0.102 |
| CTGCGCTA | -0.221 |
| ACGGGGCG | 0.366 |
| CCCGCGGG | 0.104 |
| ACGAGCCA | -0.0521 |
| AGCCGTTA | 0.159 |
| AAGGCATG | 0.158 |
| CGCGCGGC | 0.483 |
| CAAGATCA | 0.101 |
| AACTACGG | -0.0064 |
| CCCTACAG | -0.178 |
| ATAGTGCC | 0.311 |
| CCTTTTTC | 0.104 |
| CTGCACGA | -0.152 |
| AAGCGCTT | 0.0783 |
| ATTTCGCG | 0.177 |
| CGACAGCC | -0.0511 |
| AGACCATC | -0.131 |
| AACGGCTC | 0.407 |
| GGCACAAA | 0.374 |
| ACGCCTCT | 0.0123 |

| Sequence | PBM E-score |
| --- | --- |
| CCCGGCAA | 0.0207 |
| ATGTTACA | 0.182 |
| GAACGGGA | -0.0828 |
| ACGGCAGG | 0.343 |
| GTTCAAAA | 0.185 |
| AGAACCTA | -0.109 |
| ACAGCGCC | 0.249 |
| CCGCGTCA | 0.214 |
| AGAAAGCA | 0.158 |
| CGACTAGC | -0.13 |
| AGGCAAAA | 0.344 |
| CGTACGGA | 0.302 |
| ACCGCCCC | -0.144 |
| CCGCGCTC | 0.235 |
| AAAAAGGC | 0.249 |
| CCCCGTGA | -0.14 |
| AAGCGGGA | -0.095 |
| ACATAAGC | 0.00404 |
| GACTTGGC | -0.232 |
| GCCATTGA | 0.226 |
| GTGCCTAA | 0.184 |
| CGGCGCGC | 0.475 |
| AAGACGGA | -0.0847 |
| ATCAGAGC | 0.0942 |
| ATCGCGCA | -0.0273 |

| Sequence | PBM E-score |
| --- | --- |
| ACGCCGAT | 0.23 |
| AAGAGGCA | 0.363 |
| ACAAGGGC | -0.0113 |
| CCATGCCA | 0.148 |
| AGGCACCC | -0.00944 |
| ACAAGGCT | 0.198 |
| AGCCGCCG | 0.361 |
| CCAACATC | -0.127 |
| CACCATAC | -0.0768 |
| CACATCGG | -0.152 |
| GTCACAAA | -0.0375 |
| CCAGCGGC | 0.256 |
| AGCCGGCA | 0.0341 |
| CCGCACAG | 0.201 |
| ATCGCCGG | 0.192 |
| CACCGTTC | 0.0204 |
| CAGCATCA | 0.0143 |
| GGCCGCCC | -0.0498 |
| TAAGATTA | 0.0404 |
| GCCATGCC | 0.324 |
| GCCGGCAA | 0.106 |
| CGGCTTCA | 0.368 |

From the supplement of paper PMC3334620
